Measured values from article PMC3919609, “Deep sequencing of large library selections allows computational discovery of diverse sets of zinc fingers that bind common targets”.

Legend:
Experiment in all cases: Zn; 100 nM beta-estradiol; yeast GFP reporter, 12 h induction, 3 biological replicates
[1] = molecular target: Zif268 (Egr1) fingers 1-3 (Mus musculus, UniProt P08046 333-418); conditions: dsDNA, one strand shown
[2] = molecular target: RA three-finger array, finger 2 DSSNLRS (synthetic construct (mouse Zif268 …, UniProt P08046 333-418, E352N;T354R;R355A;R377D;D379S;H380N;T382R;T383S;D407A;E408N;R409L;K410V)); conditions: tags: estrogen receptor LBD - VP16 fusion (left out); vector residues GT and GS kept at the ends; dsDNA, one strand shown
[3] = molecular target: RA three-finger array, finger 2 ASSNLRA (synthetic construct (mouse Zif268 …, UniProt P08046 333-418, E352N;T354R;R355A;R377A;D379S;H380N;T382R;T383A;D407A;E408N;R409L;K410V)); conditions: tags: estrogen receptor LBD - VP16 fusion (left out); vector residues GT and GS kept at the ends; dsDNA, one strand shown
[4] = molecular target: RA three-finger array, finger 2 HSSNLTH (synthetic construct (mouse Zif268 …, UniProt P08046 333-418, E352N;T354R;R355A;R377H;D379S;H380N;T383H;D407A;E408N;R409L;K410V)); conditions: tags: estrogen receptor LBD - VP16 fusion (left out); vector residues GT and GS kept at the ends; dsDNA, one strand shown
[5] = molecular target: RA three-finger array, finger 2 QSGNLKS (synthetic construct (mouse Zif268 …, UniProt P08046 333-418, E352N;T354R;R355A;R377Q;D379G;H380N;T382K;T383S;D407A;E408N;R409L;K410V)); conditions: tags: estrogen receptor LBD - VP16 fusion (left out); vector residues GT and GS kept at the ends; dsDNA, one strand shown
[6] = molecular target: RA three-finger array, finger 2 TSYNLTR (synthetic construct (mouse Zif268 …, UniProt P08046 333-418, E352N;T354R;R355A;R377T;D379Y;H380N;T383R;D407A;E408N;R409L;K410V)); conditions: tags: estrogen receptor LBD - VP16 fusion (left out); vector residues GT and GS kept at the ends; dsDNA, one strand shown
[7] = molecular target: RA three-finger array, finger 2 TSWNLRS (synthetic construct (mouse Zif268 …, UniProt P08046 333-418, E352N;T354R;R355A;R377T;D379W;H380N;T382R;T383S;D407A;E408N;R409L;K410V)); conditions: tags: estrogen receptor LBD - VP16 fusion (left out); vector residues GT and GS kept at the ends; dsDNA, one strand shown
[8] = molecular target: RA three-finger array, finger 2 RSDNLTR (synthetic construct (mouse Zif268 …, UniProt P08046 333-418, E352N;T354R;R355A;H380N;T383R;D407A;E408N;R409L;K410V)); conditions: tags: estrogen receptor LBD - VP16 fusion (left out); vector residues GT and GS kept at the ends; dsDNA, one strand shown
[9] = molecular target: RA three-finger array, finger 2 RSGNLRS (synthetic construct (mouse Zif268 …, UniProt P08046 333-418, E352N;T354R;R355A;D379G;H380N;T382R;T383S;D407A;E408N;R409L;K410V)); conditions: tags: estrogen receptor LBD - VP16 fusion (left out); vector residues GT and GS kept at the ends; dsDNA, one strand shown
[10] = molecular target: RA three-finger array, finger 2 RADNLTE (synthetic construct (mouse Zif268 …, UniProt P08046 333-418, E352N;T354R;R355A;S378A;H380N;T383E;D407A;E408N;R409L;K410V)); conditions: tags: estrogen receptor LBD - VP16 fusion (left out); vector residues GT and GS kept at the ends; dsDNA, one strand shown
[11] = molecular target: RA three-finger array, finger 2 QSGNLTE (synthetic construct (mouse Zif268 …, UniProt P08046 333-418, E352N;T354R;R355A;R377Q;D379G;H380N;T383E;D407A;E408N;R409L;K410V)); conditions: tags: estrogen receptor LBD - VP16 fusion (left out); vector residues GT and GS kept at the ends; dsDNA, one strand shown

For GCGTGGGAG, the binding signal [1] was 0.755 mean GFP / mean GFP of Zif268 on its consensus site.

In the case of GAGCACAAG, the binding signal [2] is reported as 0.498 ± 0.055 mean GFP / mean GFP of Zif268 on its consensus site, the binding signal [3] is reported as 0.225 ± 0.031 mean GFP / mean GFP of Zif268 on its consensus site and the binding signal [4] is reported as 0.472 ± 0.086 mean GFP / mean GFP of Zif268 on its consensus site. The binding signal [5] was 0.219 ± 0.008 mean GFP / mean GFP of Zif268 on its consensus site.

GCGTGGGCG was tested, and the binding signal [1] was 1 mean GFP / mean GFP of Zif268 on its consensus site.

For GAGGAGAAG, the binding signal [6] was 0.873 ± 0.063 mean GFP / mean GFP of Zif268 on its consensus site, the binding signal [7] was 0.103 ± 0.007 mean GFP / mean GFP of Zif268 on its consensus site and the binding signal [8] was 0.986 ± 0.121 mean GFP / mean GFP of Zif268 on its consensus site. The binding signal [9] was 0.149 ± 0.009 mean GFP / mean GFP of Zif268 on its consensus site.

In the case of GAGCAGAAG, the binding signal [6] is reported as 0.098 mean GFP / mean GFP of Zif268 on its consensus site, the binding signal [10] is reported as 0.267 ± 0.016 mean GFP / mean GFP of Zif268 on its consensus site and the binding signal [7] is reported as 1.13 ± 0.189 mean GFP / mean GFP of Zif268 on its consensus site. For the same sequence, the binding signal [3] was 0.103 ± 0.004 mean GFP / mean GFP of Zif268 on its consensus site, the binding signal [9] was 0.997 ± 0.075 mean GFP / mean GFP of Zif268 on its consensus site and the binding signal [5] was 0.174 ± 0.003 mean GFP / mean GFP of Zif268 on its consensus site.

In the case of GCGTGGGGG, the binding signal [1] is reported as 0.059 mean GFP / mean GFP of Zif268 on its consensus site.

With GAGCAAAAG the binding signal [11] was 0.251 ± 0.044 mean GFP / mean GFP of Zif268 on its consensus site, the binding signal [9] was 0.138 ± 0.011 mean GFP / mean GFP of Zif268 on its consensus site and the binding signal [5] was 0.463 ± 0.041 mean GFP / mean GFP of Zif268 on its consensus site.

GAGCATAAG was tested, and the binding signal [7] was 0.344 ± 0.012 mean GFP / mean GFP of Zif268 on its consensus site, the binding signal [3] was 0.875 ± 0.05 mean GFP / mean GFP of Zif268 on its consensus site and the binding signal [9] was 0.264 ± 0.005 mean GFP / mean GFP of Zif268 on its consensus site. The binding signal [5] was 0.226 ± 0.01 mean GFP / mean GFP of Zif268 on its consensus site.

GCGTGGGTG was tested, and the binding signal [1] was 0.878 mean GFP / mean GFP of Zif268 on its consensus site.

With GCGTGGGCC the binding signal [1] was 0.147 mean GFP / mean GFP of Zif268 on its consensus site.

In the case of GAGAAGAAG, the binding signal [7] is reported as 0.437 ± 0.032 mean GFP / mean GFP of Zif268 on its consensus site and the binding signal [9] is reported as 0.587 ± 0.052 mean GFP / mean GFP of Zif268 on its consensus site.
